According to PubChem BioAssay (NCI):
This is part of a sample that, as a whole, favours compounds with a hit. Of some 83,000 tested, about 20% had one in any assay.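 Testing used 96-well plates and a 48-hour single-concentration exposure. Example: -40 means 40% of the starting cells died.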 Calls of active or inactive are those of the source. How the source made its calls: active means growth percent below 10; inactive means the rest.

What was measured:
Assay in all cases: NCI-60 one-dose screen, 48 h (100 = growth as untreated, 0 = no growth, -100 = all killed)
Conditions in all cases: 10 µM unless noted
HCT-15 colon = test system: HCT-15 colon
HT29 colon = test system: HT29 colon
SNB-75 CNS = test system: SNB-75 CNS
SNB-19 CNS = test system: SNB-19 CNS
U251 CNS = test system: U251 CNS
PC-3 prostate = test system: PC-3 prostate
SK-MEL-5 melanoma = test system: SK-MEL-5 melanoma
UACC-62 melanoma = test system: UACC-62 melanoma
LOX IMVI melanoma = test system: LOX IMVI melanoma
SK-MEL-28 melanoma = test system: SK-MEL-28 melanoma

Measured: growth

C[PH+](c1nc2ccccc2nc1[PH+](C)C(C)(C)C)C(C)(C)C.C[PH+](c1nc2ccccc2nc1[PH+](C)C(C)(C)C)C(C)(C)C.[Au+].[Cl-] (stereo not given)
active: HCT-15 colon -80.9% | HT29 colon -100% | SNB-75 CNS -98.4% | SNB-19 CNS -100% | U251 CNS -86.8% | PC-3 prostate -83.9% | SK-MEL-5 melanoma -100% | UACC-62 melanoma -79.5% | LOX IMVI melanoma -85.5% | SK-MEL-28 melanoma -85%

Cn1cc(-c2csc(-c3c[nH]c4ccccc34)n2)c2cnccc21
inactive: SNB-75 CNS 80.6% | SNB-19 CNS 48.8% | PC-3 prostate 48.4% | SK-MEL-5 melanoma 51.9%
active: HCT-15 colon -59.7% | HT29 colon -1.85% | U251 CNS -25.2% | UACC-62 melanoma -52.7% | LOX IMVI melanoma -84.9% | SK-MEL-28 melanoma -51.5%

COc1ccc(OC)c(-c2nc(SCC(=O)c3ccc(C#N)cc3)[nH]c(=O)c2C#N)c1
inactive: HCT-15 colon 96.9% | HT29 colon 108% | SNB-75 CNS 93.7% | SNB-19 CNS 97.6% | U251 CNS 103% | PC-3 prostate 94.5% | SK-MEL-5 melanoma 106% | UACC-62 melanoma 94.7% | LOX IMVI melanoma 94.7% | SK-MEL-28 melanoma 102%

COC1=CC(c2ccc[nH]2)=N/C1=C\c1[nH]c(C)c(C(=O)OC(C)C)c1C
active: HCT-15 colon -30.1% | HT29 colon -11.6% | SNB-75 CNS -15.7% | U251 CNS -26.7% | PC-3 prostate 8.84% | SK-MEL-5 melanoma -99.5% | UACC-62 melanoma -62.9% | LOX IMVI melanoma -92.4% | SK-MEL-28 melanoma -54.5%
inactive: SNB-19 CNS 21.1%

N=C(N)c1ccc(-c2ccc(-c3ccc(Cl)c(Cl)c3)s2)nc1
inactive: SNB-75 CNS 84.8% | SNB-19 CNS 11.7% | SK-MEL-5 melanoma 91.3% | UACC-62 melanoma 81% | SK-MEL-28 melanoma 107%
active: HCT-15 colon -71.9% | HT29 colon 5.19% | U251 CNS -55.7% | PC-3 prostate -16.9% | LOX IMVI melanoma -88.6%

CCCCCCCCCCC(CN(CC)CC)C(O)c1ccccc1 (stereo not given)
active: HT29 colon -2.44% | SK-MEL-5 melanoma -93.8% | UACC-62 melanoma -44.3% | LOX IMVI melanoma -82% | SK-MEL-28 melanoma -61.6%
inactive: HCT-15 colon 13.5% | SNB-75 CNS 49.4% | SNB-19 CNS 51.5% | U251 CNS 12.9% | PC-3 prostate 25.9%

Cc1ccc(C[P+](c2ccccc2)(c2ccccc2)c2ccccc2)cc1
active: HT29 colon 2.44% | SNB-75 CNS -3.92% | U251 CNS 7.54% | PC-3 prostate 4.25% | SK-MEL-5 melanoma -66.3% | UACC-62 melanoma 6.79% | SK-MEL-28 melanoma 9.82%
inactive: HCT-15 colon 82.5% | SNB-19 CNS 19.9% | LOX IMVI melanoma 15.4%

Nc1ncnc2c1N=C(c1ccc(Br)cc1)CC(c1cccc(Nc3ccnc4cc(C(F)(F)F)ccc34)c1)N2 (stereo not given)
inactive: HCT-15 colon 27.2% | HT29 colon 26.4% | SNB-75 CNS 66.2% | SNB-19 CNS 70.6% | U251 CNS 51% | PC-3 prostate 39% | SK-MEL-5 melanoma 49.5% | UACC-62 melanoma 74.3% | LOX IMVI melanoma 63.3% | SK-MEL-28 melanoma 72.2%

C=CCSc1nnc(NC(=O)CCl)s1
inactive: HCT-15 colon 89.7% | HT29 colon 110% | SNB-75 CNS 103% | SNB-19 CNS 89.8% | U251 CNS 92% | PC-3 prostate 103% | SK-MEL-5 melanoma 88% | UACC-62 melanoma 88.8% | SK-MEL-28 melanoma 99%
active: LOX IMVI melanoma 7.79%

Fc1cc2c(cc1Cl)N(c1ncnc3ccc(-c4ccc5n[nH]nc5c4)cc13)CC2
inactive: HCT-15 colon 95.7% | HT29 colon 95% | SNB-75 CNS 22.1% | SNB-19 CNS 80% | U251 CNS 86.9% | PC-3 prostate 71.1% | SK-MEL-5 melanoma 91.2% | UACC-62 melanoma 78.7% | LOX IMVI melanoma 86% | SK-MEL-28 melanoma 86.9%

COc1cc2c(cc1OCCCN1CCN(CCCOc3cc4c(cc3OC)C(=O)N3CC(F)(F)C[C@H]3C=N4)CC1)N=C[C@@H]1CC(F)(F)CN1C2=O
active: SNB-75 CNS 2.55% | U251 CNS 7.49%
inactive: HCT-15 colon 101% | HT29 colon 60.1% | SNB-19 CNS 47.2% | PC-3 prostate 68.5% | SK-MEL-5 melanoma 20.6% | UACC-62 melanoma 76.2% | LOX IMVI melanoma 12% | SK-MEL-28 melanoma 99.3%

COC(CC(F)F)c1cn(S(=O)(=O)c2ccc(C)cc2)c2ccccc12 (stereo not given)
inactive: HCT-15 colon 20% | SNB-75 CNS 18.6% | SNB-19 CNS 29.2% | U251 CNS 19.6% | PC-3 prostate 21.3% | SK-MEL-5 melanoma 34.1% | UACC-62 melanoma 32.1% | LOX IMVI melanoma 40.7% | SK-MEL-28 melanoma 44.7%
active: HT29 colon 4.89%

COc1ccc(/C=C(\C#N)n2nnc3cc(F)c(F)cc32)cc1
inactive: HCT-15 colon 29.9% | SNB-75 CNS 70.9% | SNB-19 CNS 59.1% | U251 CNS 72.4% | PC-3 prostate 41.2% | SK-MEL-5 melanoma 52.2% | UACC-62 melanoma 29.6% | LOX IMVI melanoma 47.1% | SK-MEL-28 melanoma 58.1%
active: HT29 colon 6.99%

Cc1ccccc1/C=C/C(=O)c1cccc(OCCCCOc2cccc(C(=O)/C=C/c3ccccc3C)c2)c1
inactive: HCT-15 colon 84.6% | HT29 colon 86.8% | SNB-75 CNS 90.9% | SNB-19 CNS 93.5% | U251 CNS 93% | PC-3 prostate 100% | SK-MEL-5 melanoma 101% | UACC-62 melanoma 74.8% | LOX IMVI melanoma 95.9% | SK-MEL-28 melanoma 95.2%

COc1cc2ncnc(Nc3ccc(S(=O)(=O)Nc4cc(C)on4)cc3)c2cc1OCCCN1CCN(c2ccc(F)cc2)CC1
inactive: HCT-15 colon 110% | HT29 colon 112% | SNB-75 CNS 85.4% | SNB-19 CNS 97.3% | U251 CNS 93.6% | PC-3 prostate 101% | SK-MEL-5 melanoma 103% | UACC-62 melanoma 91% | LOX IMVI melanoma 89.8% | SK-MEL-28 melanoma 107%

O=C(Nc1ccc(Oc2cccc(Cl)c2)c(Cl)c1)c1cnccn1
inactive: HCT-15 colon 23.3% | SNB-19 CNS 33.5% | U251 CNS 16.5% | PC-3 prostate 11.1% | SK-MEL-5 melanoma 25.8% | UACC-62 melanoma 28.4% | LOX IMVI melanoma 29.9% | SK-MEL-28 melanoma 64.9%
active: HT29 colon 2.14% | SNB-75 CNS -20.9%

COc1ccc(C2=C(Br)C(=O)c3nc(C)ccc3C2=O)cc1
inactive: HCT-15 colon 93.1% | HT29 colon 110% | SNB-75 CNS 93.8% | SNB-19 CNS 94.9% | U251 CNS 94% | PC-3 prostate 80% | SK-MEL-5 melanoma 91.6% | UACC-62 melanoma 88.5% | LOX IMVI melanoma 95.4% | SK-MEL-28 melanoma 107%

COc1cc(C2CC(c3ccc(Nc4nc(Nc5ccc(Cl)cc5)nc(Nc5ccc(Cl)cc5)n4)cc3)=NN2C(C)=O)cc(OC)c1OC (stereo not given)
inactive: HCT-15 colon 88.9% | HT29 colon 97.2% | SNB-75 CNS 106% | SNB-19 CNS 102% | U251 CNS 93.6% | PC-3 prostate 89.9% | SK-MEL-5 melanoma 81.3% | UACC-62 melanoma 90.1% | LOX IMVI melanoma 105% | SK-MEL-28 melanoma 119%

CCN(CC)CCCCCNc1cc(OC(=O)c2ccc(Cl)cc2)cc2cccnc12
inactive: HCT-15 colon 97.7% | HT29 colon 87.6% | SNB-75 CNS 89.5% | SNB-19 CNS 103% | U251 CNS 105% | PC-3 prostate 88.8% | SK-MEL-5 melanoma 105% | UACC-62 melanoma 98% | LOX IMVI melanoma 106% | SK-MEL-28 melanoma 116%

C=CC(=O)N1CCN(c2cccc(Oc3nccc(Nc4nnc(-c5ccc(Br)cc5)s4)n3)c2)CC1
inactive: HCT-15 colon 40.3% | HT29 colon 53.1% | SNB-75 CNS 69.3% | SNB-19 CNS 57.3% | U251 CNS 56.8% | PC-3 prostate 61.1% | SK-MEL-5 melanoma 42.7% | UACC-62 melanoma 37% | LOX IMVI melanoma 59% | SK-MEL-28 melanoma 67.1%

Nc1ncnc2c1C(c1ccccc1)c1ccc3ccccc3c1O2 (stereo not given)
inactive: HCT-15 colon 96.5% | HT29 colon 92.5% | SNB-75 CNS 64.7% | SNB-19 CNS 80.7% | U251 CNS 86.4% | PC-3 prostate 70.5% | SK-MEL-5 melanoma 77.7% | UACC-62 melanoma 68.5% | LOX IMVI melanoma 72.1% | SK-MEL-28 melanoma 103%

CN(C)CCNC(=O)c1ccc(-c2nc3ccc4[nH]ncc4c3c3c2C2CCC3C2)cc1 (stereo not given)
active: SNB-75 CNS -12.4%
inactive: HCT-15 colon 41.8% | HT29 colon 34.4% | SNB-19 CNS 60.9% | U251 CNS 44.8% | PC-3 prostate 19.9% | SK-MEL-5 melanoma 16.4% | UACC-62 melanoma 31.3% | LOX IMVI melanoma 26.2% | SK-MEL-28 melanoma 46.6%

Cc1csc(Nc2nc(-c3ccccn3)nc(C(Cl)(Cl)Cl)n2)n1
inactive: HCT-15 colon 57.2% | HT29 colon 68% | SNB-75 CNS 90.1% | SNB-19 CNS 80.9% | U251 CNS 62.2% | PC-3 prostate 91.1% | SK-MEL-5 melanoma 86.2% | UACC-62 melanoma 84.3% | LOX IMVI melanoma 49.4% | SK-MEL-28 melanoma 87.6%

CS(=O)(=O)Nc1cc(-c2ccc3ncnc(Nc4ccc5c(cnn5Cc5ccc(F)cc5)c4)c3c2)cnc1Cl
active: SNB-75 CNS -10.1%
inactive: HCT-15 colon 82.1% | HT29 colon 53.3% | SNB-19 CNS 47% | U251 CNS 37.2% | PC-3 prostate 38.2% | SK-MEL-5 melanoma 13.9% | UACC-62 melanoma 21% | LOX IMVI melanoma 18.3% | SK-MEL-28 melanoma 16.7%

C=C(C)[C@@H]1CCC[C@]2(COS(=O)(=O)c3ccc(C)cc3)CC[C@]3(C)[C@@H](CC[C@@H]4[C@@]5(C)CCCNC(C)(C)[C@@H]5CC[C@]43C)[C@@H]12
active: HCT-15 colon -61.5% | HT29 colon -50.8% | U251 CNS -82.1% | LOX IMVI melanoma -86.5%
inactive: SNB-75 CNS 81.6% | SNB-19 CNS 39% | PC-3 prostate 10.5% | SK-MEL-5 melanoma 92.1% | UACC-62 melanoma 87.7% | SK-MEL-28 melanoma 68.3%

O=C(N/N=C/c1c(Cl)cccc1Cl)c1cccnc1Nc1cccc(C(F)(F)F)c1
inactive: HCT-15 colon 26% | HT29 colon 40.4% | SNB-75 CNS 63.1% | SNB-19 CNS 27.7% | U251 CNS 16.4% | PC-3 prostate 24.3% | SK-MEL-5 melanoma 20.5% | UACC-62 melanoma 17.2% | LOX IMVI melanoma 25.8% | SK-MEL-28 melanoma 107%

NC(=O)c1c(NC(=O)c2ccc3ccccc3c2)sc2c1CCC(=O)C2
inactive: HCT-15 colon 42.1% | HT29 colon 55.2% | SNB-75 CNS 40.3% | SNB-19 CNS 46.3% | U251 CNS 22.9% | PC-3 prostate 16.6% | SK-MEL-5 melanoma 99.7% | UACC-62 melanoma 42% | LOX IMVI melanoma 37.5% | SK-MEL-28 melanoma 97.1%
